Paper PMC13083723 (Patterns, 2026)
About 190 (3.5%) of roughly 5,400 compounds showed an effect of 50% or more. Many of the other results were omitted from the sample, so strong results are more common in it than they were. Positions of bridges follow the written chain, without caps; N, C: chain ends. Non-standard residues stand in square brackets, D forms with d. Residues, ends and D or L forms follow the SMILES beside them. ξ: configuration not given here. *: point of attachment. Heptanoyl(5-Me) = CCC(C)CCCC(=O)*; ξThr(3R) = C[C@@H](O)C(N)C(=O)O; Dab = NCC[C@H](N)C(=O)O

System: Vero-E6
Assay: primary screen, phospholipidosis by LipidTOX staining; higher = more effect of the substance
Conditions: 10 µM
Procedure, shortened: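 Drug-induced phospholipidosis detected with HCS LipidTOX Red reagent in Vero-E6 cells. Compounds tested at 10 μM, with amiodarone (10 μM) as positive control and DMSO (0.1 v/v %) as vehicle.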

Row | Structure (SMILES) | result_ITMP
1 | OC[C@H]1O[C@@H]2O[C@H]3[C@H](O)[C@@H](O)[C@@H](O[C@H]4[C@H](O)[C@@H](O)[C@@H](O[C@H]5[C@H](O)[C@@H](O)[C@@H](O[C@H]6[C@H](O)[C@@H](O)[C@@H](O[C@H]7[C@H](O)[C@@H](O)[C@@H](O[C@H]8[C@H](O)[C@@H](O)[C@@H](O[C@H]1[C@H](O)[C@H]2O)O[C@@H]8CO)O[C@@H]7CO)O[C@@H]6CO)O[C@@H]5CO)O[C@@H]4CO)O[C@@H]3CO | -4.2%
2 | CCN(CC)CCCC(C)Nc1c2ccc(Cl)cc2nc2ccc(OC)cc12 (stereo not drawn) | 110%
3 | O=c1ccc2[nH]cc(C3=CCNCC3)c2[nH]1 | -1.73%
4 | Cc1c(CN(C)C(=O)/C=C/C2=CNC3=NC(=O)CCC3=C2)oc2ccccc12 | -2.49%
5 | CCn1c(-c2ccc(Cl)cc2)n[nH]c1=O | -4.76%
6 | O=C(Nc1ccc2c(O)cc(S(=O)(=O)[O-])cc2c1)Nc1ccc2c(O)cc(S(=O)(=O)[O-])cc2c1 | -7.47%
7 | CC(C)Cc1ccc(C(C)C(=O)O)cc1 (stereo not drawn) [R4A_0001344_001 / SPE_A17655518] | -3.6%
8 | CC1(C)C(/C=C/C=C/C=C/C=C2/N(CCCCS(=O)(=O)[O-])c3ccc4ccccc4c3C2(C)C)=[N+](CCCCS(=O)(=O)[O-])c2ccc3ccccc3c21 | -0.75%
9 | CCN(CC)CCCN(c1ccccc1)C1Cc2ccccc2C1 | 51.9%
10 | COc1ccc(COc2ccc(Cc3cnc(N)nc3N)cc2OC)cc1 | -3.18%
11 | CN1[C@@H](CC(=O)c2ccccc2)CCC[C@H]1C[C@H](O)c1ccccc1 | 13.8%
12 | C[N+](C)(C)CCOP(=O)([O-])OP(=O)([O-])OC[C@H]1O[C@@H](n2ccc(N)nc2=O)[C@H](O)[C@@H]1O | 10.2%
13 | CC[C@H](CC[C@@H](C)[C@H]1CC[C@H]2[C@@H]3CC=C4C[C@@H](O)CC[C@]4(C)[C@H]3CC[C@]12C)C(C)C | 1.55%
14 | CC(=O)O[C@H]1CC[C@@]2(C)C(=CC(=O)[C@@H]3[C@@H]2CC[C@]2(C)C(=O)CC[C@@H]32)C1 | -7.66%
15 | Nc1c(CC(=O)[O-])cccc1C(=O)c1ccc(Br)cc1 | 0.95%
16 | C[C@@H]1NC(=O)[C@@H]2CCCN2C(=O)[C@H](CC(N)=O)NC(=O)[C@@H]2CSSC[C@H](N)C(=O)N[C@H]3CSSC[C@H](NC1=O)C(=O)NC([C@@H](C)O)C(=O)NCC(=O)N[C@H](C(=O)N[C@@H](Cc1ccc(O)cc1)C(=O)O)CSSC[C@H](NC(=O)[C@H](Cc1ccc(O)cc1)NC(=O)[C@H](CCC(=O)O)NC3=O)C(=O)N2 (stereo partly drawn) (H-CCEYCCNPAC[ξThr(3R)]GCY-OH; disulfide 1-6, 2-10, 5-13) | -6.32%
17 | CSc1ccc([C@H]2CN3CCC[C@H]3c3ccccc32)cc1 (racemic) | 14.1%
18 | Cc1cnc(Nc2ccc(OCCN3CCCC3)cc2)nc1Nc1cccc(S(=O)(=O)NC(C)(C)C)c1 | 122%
19 | Cc1cc2nc3c(=O)[nH]c(=O)nc-3n(C[C@@H](O)[C@@H](O)[C@@H](O)COP(=O)([O-])O)c2cc1C | 1.6%
20 | CC1(C)CC[C@]2(NC(=O)C(C)(F)F)CC[C@]3(C)C(C(=O)C=C4[C@@]5(C)C=C(C#N)C(=O)C(C)(C)[C@@H]5CC[C@]43C)C2C1 (stereo partly drawn) | -22.1%
21 | c1ccc(C2CN3CCSC3=N2)cc1 (stereo not drawn) [R4A_0001404_001 / SPE_K73107279] | -7.98%
22 | CN(C)CCCO[C@@H]1[C@H]2OC(C)(C)O[C@H]2O[C@@H]1[C@H](O)CO | -8.5%
23 | Clc1ccc(Nc2nnc(Cc3ccncc3)c3ccccc23)cc1 | -1.32%

Row | Structure (SMILES) | result_ITMP
24 | CCn1c2ccccc2c2cc(CNCc3ccccc3OC)ccc21 | 56.5%
25 | CN[C@H]1CC[C@@H](c2ccc(Cl)c(Cl)c2)c2ccccc21 | 56.1%
26 | O=C1[N-]C(=O)C(c2ccccc2)(c2ccccc2)N1 | -1.89%
27 | CCC(C)CCCC(=O)N[C@@H](CCN)C(=O)N[C@H](C(=O)N[C@@H](CCN)C(=O)N[C@H]1CCNC(=O)[C@H]([C@@H](C)O)NC(=O)[C@H](CCN)NC(=O)[C@H](CCN)NC(=O)[C@H](CC(C)C)NC(=O)[C@@H](CC(C)C)NC(=O)[C@H](CCN)NC1=O)[C@@H](C)O (stereo partly drawn) [R4A_0005175_001 / SPE_A36456202] ({Heptanoyl(5-Me)}-[Dab]T[Dab][Dab][Dab][dL]L[Dab][Dab]T; lactam 4-C) | -0.45%
28 | Clc1ccccc1CNC[C@H]1CC[C@H](CNCc2ccccc2Cl)CC1 | 111%
29 | CC(C)(C)NCC(O)COc1cccc2c1C[C@H](O)[C@H](O)C2 (mixture of isomers) | -2.49%
30 | CN(C)C(=O)C(CCN1CCC(O)(c2ccc(Cl)cc2)CC1)(c1ccccc1)c1ccccc1 | 67.2%
31 | CC[C@@H](C)C[C@@H](C)CCCCCCCCC(=O)N[C@H]1C[C@@H](O)[C@@H](NCCN)NC(=O)[C@@H]2[C@@H](O)CCN2C(=O)[C@H]([C@H](O)CCN)NC(=O)[C@H]([C@H](O)[C@@H](O)c2ccc(O)cc2)NC(=O)[C@@H]2C[C@@H](O)CN2C(=O)[C@H]([C@@H](C)O)NC1=O | -8.5%
32 | CCc1cccc(CC)c1NC(=O)c1nn(C)c2c1CCc1cnc(Nc3ccc(C(=O)NC4CCN(C)CC4)cc3OC(F)(F)F)nc1-2 | 7.96%
33 | CC[C@H](C)[C@H](NC(=O)[C@H](CCC(=O)O)NC(=O)[C@H](CCC(=O)O)NC(=O)[C@H](Cc1ccccc1)NC(=O)[C@H](CC(=O)O)NC(=O)CNC(=O)[C@H](CC(N)=O)NC(=O)CNC(=O)CNC(=O)CNC(=O)CNC(=O)[C@@H]1CCCN1C(=O)[C@H](CCCNC(=N)N)NC(=O)[C@@H]1CCCN1C(=O)[C@H](N)Cc1ccccc1)C(=O)N1CCC[C@H]1C(=O)N[C@@H](CCC(=O)O)C(=O)N[C@@H](CCC(=O)O)C(=O)N[C@@H](Cc1ccc(O)cc1)C(=O)N[C@@H](CC(C)C)C(=O)O | 0.65%
34 | COc1cccc(Nc2ncnn3ccc(CN4CC[C@@H](N)[C@H](O)C4)c23)c1 | 59%
35 | CC(C)(O)c1ccccc1CC[C@@H](SCC1(CC(=O)[O-])CC1)c1cccc(/C=C/c2ccc3ccc(Cl)cc3n2)c1 | 3.69%
36 | COc1ccc(/C=C\c2cc(OC)c(OC)c(OC)c2)cc1OP(=O)([O-])[O-] | 11.6%
37 | CC1(C)[C@@H]2CC[C@@]1(C)C(=O)C2 [R4A_0000828_001 / SPE_K10034334] | -2.3%
38 | O=C(N[C@H]1CN2CCC1CC2)c1cc2cccc(Cl)c2s1 | 100%
39 | COC(=O)/C=C/C(=O)N[C@@H]1CC[C@@]2(O)C3Cc4ccc(O)c5c4[C@@]2(CCN3CC2CC2)[C@H]1O5 | -2%
40 | O=C(NOCCO)c1cc(CN2OCCCC2=O)c(F)c(F)c1Nc1ccc(I)cc1F | -1.3%
41 | C[C@@]1(CO)[C@H](O)CC[C@@]2(C)[C@H]1CC[C@H]1C[C@@H]3C[C@@]12CC[C@]3(O)CO | 0.12%
42 | COc1cc(C(=O)N2CCC(N3CCN(C)CC3)CC2)ccc1Nc1ncc2c(n1)N(C)c1ccccc1C(=O)N2C | 37.9%
43 | C1CCC(N/C(=N/C23CC4CC(CC(C4)C2)C3)N2CCOCC2)CC1 | -0.26%
44 | C[C@@H]1CN(CCCn2c3ccccc3c3ccccc32)C[C@H](C)N1 | 99.9%
45 | C=CCN1CCC23c4c5ccc(O)c4O[C@H]2C(=O)CC[C@@]3(O)[C@H]1C5 | -3.91%
46 | COC1C(OC(=O)NC(=O)CCl)CCC2(CO2)C1C1(C)OC1CC=C(C)C (stereo not drawn) | 11.3%

Row | Structure (SMILES) | result_ITMP
47 | CC(C)[C@H]1c2ccc(F)cc2CC[C@@]1(CCN(C)CCCc1nc2ccccc2[nH]1)OC(=O)C1CC1 | 68.1%
48 | C[C@H](N)Cn1ccc2cc(F)c(Cl)cc21 | 50.7%
49 | CCN(CC)CCOC(=O)C(c1ccccc1)c1ccccc1 | 3.73%
50 | CCOC(=O)c1ccc(OCCC2CCN(c3ccc(C)nn3)CC2)cc1 | -2.25%
51 | O=C(CCCN1CCC(O)(c2ccc(Cl)cc2)CC1)c1ccc(F)cc1 | 3.22%
52 | Nc1nc2[nH]nnc2c(=O)[nH]1 | 1.34%
53 | Cc1c(-c2ccc(-c3ccccc3F)cc2)nc2ccc(F)cc2c1C(=O)[O-] | 5.08%
54 | CS(=O)(=O)CCNCc1ccc(-c2ccc3ncnc(Nc4ccc(OCc5cccc(F)c5)c(Cl)c4)c3c2)o1 | 91.4%
55 | CC(COc1ccccc1Cc1ccccc1)N1CCCCC1 (stereo not drawn) | 72%
56 | CN1CCN(c2ccc(Nc3ncc4cc(C#N)c(=O)n(C5CCCC5)c4n3)cc2)CC1 | -0.88%
57 | COc1cc(OC2CCN(C)CC2)ccc1Nc1ncc2c(n1)n(C1CCCC1)c(=O)n2C | 37.2%
58 | c1ccc(CN(CC2=NCCN2)c2ccccc2)cc1 | 16.9%
59 | CNCCCC1(c2ccccc2)OC(C)(C)c2ccccc21 (stereo not drawn) | 29.5%
60 | Nc1nc(=O)c2c([nH]1)NCC(CNc1ccc(C(=O)N[C@@H](CCC(=O)[O-])C(=O)[O-])cc1)N2C=O (stereo partly drawn) | -2.25%
61 | O=C(O)c1ccc2[nH]cc(CCCCN3CC=C(c4ccccc4)CC3)c2c1 | -12.5%
62 | C[C@@H]([C@H](C)O)[C@H](N)C(=O)O | 0.75%
63 | CCOc1cc(C(=O)N2CCC(N3CCN(C)CC3)CC2)ccc1Nc1ncc2c(n1)N(C1CCCC1)c1ccccc1C(=O)N2C | 14.1%
64 | O=C(NC(Cc1c[nH]c2ccccc12)C(=O)[O-])c1ccc(Cl)cc1 (stereo not drawn) | -0.44%
65 | CCCCCC(O)CCCC(=O)[O-] (stereo not drawn) | -2.69%
66 | Nc1ncccc1-c1nc2ccc(-c3ccccc3)nc2n1-c1ccc(C2(N)CCC2)cc1 | 91.9%
67 | CN1CCC(=C2c3ccccc3CC(=O)c3sccc32)CC1 | 29%
68 | CN1C2C[C@H](OC(=O)[C@H](CO)c3ccccc3)C[C@H]1[C@H]1OC21 (stereo partly drawn) | -1.02%
69 | c1ccc2nc(N3CCNCC3)ccc2c1 | 9.23%
